Hits are enriched below; roughly 5.4% of the tested compounds scored in any of these assays.
PHOSPHO1 inh – PubChem AID 1565 | Phosphoethanolamine/phosphocholine phosphatase (Homo sapiens), Q8TCT1 | recombinant PHOSPHO1, absorbance phosphatase assay | inhibition, % at 13.3 µM | hit rate 1.1% among 290,000; in the data active means inhibition above about 60%
APOBEC3G inh – APOBEC3G DNA deaminase inhibitors, primary screen, biochemical, fluorescence, single-stranded DNA substrate, uHTS; recombinant A3G, ssDNA deamination FAM/TAMRA fluorescence; inhibition, % at 20 µM; hit rate 0.28% among 330,000;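 active means inhibition of at least 40% at 20 µM, with no more than 30% in the related APOBEC3A deaminase screen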;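 further: plate controls were DMSO wells with A3G for no effect and wells lacking A3G enzyme for full effect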
aDG glyco act – activators of alpha-DG glycosylation, primary screen, uHTS, Pro5-aDG cells, AlphaScreen; alpha-DG glycosylation AlphaScreen (IIH6); 0% Pro5, 100% B10-LARGE cell signal; activation, % at 10 µM; hit rate 0.22% among 360,000;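 active means activation of at least 8% versus controls, or a plate z-score of at least 8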;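 further: Pro5 are CHO cells carrying HIG-tagged alpha-DG that lacks glycosylation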
A3A deaminase – APOBEC3A ssDNA deaminase inhibitors, primary screen, selectivity assay for APOBEC3G inhibitor project, biochemical, FAM/TAMRA oligo cleavage fluorescence; recombinant A3A, FAM/TAMRA ssDNA deamination fluorescence; inhibition, % at 20 µM; hit rate 0.41% among 330,000; AID 493011, 2011;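 active means at least 40% inhibition at 20 µM here, with at most 30% in a related deaminase screen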;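 further: plate controls were A3A with DMSO for no effect and wells lacking A3A enzyme for full effect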
Target sequence (P31941 whole entry, looked up): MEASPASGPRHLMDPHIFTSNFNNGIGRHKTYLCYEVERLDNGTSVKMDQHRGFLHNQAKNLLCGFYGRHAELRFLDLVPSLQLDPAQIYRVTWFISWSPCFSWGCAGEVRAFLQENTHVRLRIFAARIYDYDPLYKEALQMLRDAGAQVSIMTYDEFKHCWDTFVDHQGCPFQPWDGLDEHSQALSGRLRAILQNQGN
rCAG RNA binder – binders of r(CAG) RNA repeats, primary screen, biochemical, fluorescence | AID 651821, 2012 | r(CAG) RNA repeat, TO-PRO-1 dye displacement fluorescence | hit rate 1.3% among 370,000 | inhibition, % at 3 µM;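 active means inhibition above the plate cutoff, the mean of all test compounds on that plate plus 3 SD, cut at about 35% in these data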;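 further: 0% = DMSO alone and 100% = 100 µM mitoxantrone as full dye displacement; higher means more dye released from RNA so lower well fluorescence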
ALR H2O2 inh – inhibitors of human ALR sulfhydryl oxidase, primary screen, biochemical, H2O2 detection, HRP-luminol luminescence, single point; purified ALR, DTT oxidation; AID 485317, 2010; inhibition, % (concentration not given with the values); hit rate 3.8% among 290,000; FAD-linked sulfhydryl oxidase ALR (Homo sapiens), P55789;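 active means mean replicate inhibition above about 79%, with every replicate also reaching it, limit read from the data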
Target sequence (P55789 whole entry, looked up): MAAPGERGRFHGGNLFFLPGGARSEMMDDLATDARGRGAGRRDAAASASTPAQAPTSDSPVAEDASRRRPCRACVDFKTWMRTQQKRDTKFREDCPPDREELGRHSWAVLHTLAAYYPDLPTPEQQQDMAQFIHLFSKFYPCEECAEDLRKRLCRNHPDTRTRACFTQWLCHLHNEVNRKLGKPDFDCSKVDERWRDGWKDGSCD
APOBEC3A confirm – APOBEC3A deaminase inhibitors, retest, confirmation, selectivity assay for APOBEC3G inhibitor project, biochemical, single concentration, fluorescence readout | inhibition, % at 20 µM | recombinant A3A, ssDNA deaminase UDG fluorescence assay | shares compounds with A3A deaminase | hit rate 63% among 1,400;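 active means inhibition reaching a set limit, 80% of the first screen's cutoff, at 20 µM in any replicate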;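 further: plate controls were DMSO wells with A3A for no effect and wells lacking A3A enzyme for full effect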
UDG A3A counter – E. coli UDG inhibitors, confirmation, counter-screen for APOBEC3A inhibitor project, biochemical, single concentration, fluorescence, FAM/TAMRA oligo | shares compounds with A3A deaminase | UDG counterscreen, FAM/TAMRA uracil oligo fluorescence | AID 504714, 2011 | inhibition, % at 20 µM | 1,000 tested, under 10 active; call rule not given here
Starred values were filed as active, the others as inactive.

Results for CC[n+]1c(/C=C/c2ccc(OC)c(OC)c2)ccc2ccccc21 ?
PHOSPHO1 inh: 14; APOBEC3G inh: -14; aDG glyco act: 0; A3A deaminase: 79*; rCAG RNA binder: -18; ALR H2O2 inh: 20; APOBEC3A confirm: 93*; UDG A3A counter: 0

Results for O=C(CC12CCC(CC1)C2)NCc1ccc2c(c1)OCO2 ?
PHOSPHO1 inh: 3; APOBEC3G inh: -3; aDG glyco act: 0; A3A deaminase: 44*; rCAG RNA binder: -4; APOBEC3A confirm: -4; UDG A3A counter: -1

Results for CSc1ccc(CNc2ccccn2)cc1 ?
PHOSPHO1 inh: 76*; APOBEC3G inh: 9; aDG glyco act: 0; A3A deaminase: 48*; rCAG RNA binder: -4; ALR H2O2 inh: 0; APOBEC3A confirm: 3

How did COc1cccc(C(=O)/C=C/Nc2ccc(S(=O)(=O)Nc3onc(C)c3C)cc2)c1 do in these assays?
PHOSPHO1 inh: -1; APOBEC3G inh: -7; aDG glyco act: 0; A3A deaminase: -8; rCAG RNA binder: 13; ALR H2O2 inh: 13

Results for CC(=O)Nc1nc(=S)ss1 ?
PHOSPHO1 inh: 79*; APOBEC3G inh: 3; aDG glyco act: 0; A3A deaminase: -7; rCAG RNA binder: 2; ALR H2O2 inh: -8

Results for CC1=C(C(=O)OCc2ccc([N+](=O)[O-])cc2)N2C(=O)C(NC(=O)Cc3ccccc3)C2SC1 (configuration not stated) ?
PHOSPHO1 inh: 36; APOBEC3G inh: -2; aDG glyco act: 0; A3A deaminase: 50*; rCAG RNA binder: 5; ALR H2O2 inh: 17; APOBEC3A confirm: 40*; UDG A3A counter: -3

How did NC(c1ccccc1)c1csc(NC(=O)Nc2ccccc2Oc2ccccc2)n1 (configuration not stated) do in these assays?
aDG glyco act: 3; rCAG RNA binder: 15

What do the screens show for `CCCN(CC(=O)Nc1ccc(F)c(F)c1F)C(=O)C1=COCCO1`?
APOBEC3G inh: 15; aDG glyco act: 0; A3A deaminase: 51*; rCAG RNA binder: -3; ALR H2O2 inh: -5; APOBEC3A confirm: 4

Results for CC(C)C(NC(=O)c1ccccc1F)C(=O)NCc1ccc(F)cc1 (configuration not stated) ?
PHOSPHO1 inh: 4; APOBEC3G inh: 3; aDG glyco act: 0; A3A deaminase: 40*; rCAG RNA binder: -5; ALR H2O2 inh: -5; APOBEC3A confirm: 13

What do the screens show for `CC1(C(=O)NS(=O)(=O)c2ccc(C#N)cc2)CCN1C(=O)c1cccc2ccccc12` (configuration not stated)?
aDG glyco act: 0; rCAG RNA binder: 11

Results for CC(=O)NN1C(=O)/C(=C\c2ccc(Br)o2)SC1=S ?
PHOSPHO1 inh: -11; APOBEC3G inh: 66; aDG glyco act: 0; A3A deaminase: 91; rCAG RNA binder: 13; ALR H2O2 inh: -11

How did COCCN1Cc2cccc(C(=O)NCc3ccccc3OC)c2C1=O do in these assays?
PHOSPHO1 inh: -28; APOBEC3G inh: -1; aDG glyco act: 0; A3A deaminase: 96*; rCAG RNA binder: -6; ALR H2O2 inh: -2; APOBEC3A confirm: -1; UDG A3A counter: -4

Results for O=C1ON=C(c2ccccc2[N+](=O)[O-])/C1=C/c1cccc([N+](=O)[O-])c1O ?
APOBEC3G inh: 17; aDG glyco act: 0; A3A deaminase: 57*; rCAG RNA binder: 5; ALR H2O2 inh: -7; APOBEC3A confirm: 83*; UDG A3A counter: -1

What do the screens show for `COC(=O)[C@]12C[C@H](CC(=O)NCc3cccc4ccccc34)C(=O)N(Cc3ccco3)C1=C[C@H](C(C)C)O[C@@H]2C1CC1`?
rCAG RNA binder: 7

What do the screens show for `C=CCn1c(CNC(=O)c2cccs2)nnc1SCC(=O)Nc1ccc(C(=O)O)cc1`?
PHOSPHO1 inh: 90*; APOBEC3G inh: 6; aDG glyco act: 0; A3A deaminase: 48*; rCAG RNA binder: 5; ALR H2O2 inh: 1; APOBEC3A confirm: 4

How did Cc1cccc(C)c1OCC(=O)NCc1nnc(SCC(=O)NC2CCCCC2C)n1C (configuration not stated) do in these assays?
PHOSPHO1 inh: -11; APOBEC3G inh: 10; aDG glyco act: 0; A3A deaminase: 53*; rCAG RNA binder: -4; ALR H2O2 inh: -1; APOBEC3A confirm: 60*; UDG A3A counter: 3

What do the screens show for `O=C(OCCN1C(=O)c2ccccc2C1=O)c1ccco1`?
PHOSPHO1 inh: -42; APOBEC3G inh: -6; aDG glyco act: 0; A3A deaminase: 0; rCAG RNA binder: -1; ALR H2O2 inh: 0

What do the screens show for `COc1ccc(/C=C(\C#N)C(=O)c2c(C)[nH]c3ccccc23)cc1OC`?
PHOSPHO1 inh: -2; APOBEC3G inh: -3; aDG glyco act: 0; A3A deaminase: -1; rCAG RNA binder: 11; ALR H2O2 inh: 15

Results for O=C(CSc1nc2sccc2c(=O)[nH]1)N1CCN(c2ccccc2)CC1 ?
PHOSPHO1 inh: 28; APOBEC3G inh: 15; aDG glyco act: 0; A3A deaminase: 87*; rCAG RNA binder: 14; ALR H2O2 inh: 59; APOBEC3A confirm: 53*; UDG A3A counter: -2

What do the screens show for `O=C(CSc1nnnn1-c1ccccc1)Nc1ccc(N2CCOCC2)c(Cl)c1`?
PHOSPHO1 inh: -22; APOBEC3G inh: 15; aDG glyco act: 0; A3A deaminase: 64*; rCAG RNA binder: -3; ALR H2O2 inh: 23; APOBEC3A confirm: 55*; UDG A3A counter: -2

How did CC(C)(C)C1CCC(OCC(O)CN2CCN(Cc3ccccc3)CC2)CC1 (configuration not stated) do in these assays?
PHOSPHO1 inh: 7; APOBEC3G inh: -1; aDG glyco act: 1; A3A deaminase: 2; rCAG RNA binder: -7; ALR H2O2 inh: -46

What do the screens show for `CCC(=O)Oc1ccc(C(=O)Nc2cccc(C(=O)c3ccccc3)c2)cc1`?
PHOSPHO1 inh: -20; APOBEC3G inh: -3; aDG glyco act: 0; A3A deaminase: 45*; rCAG RNA binder: -2; ALR H2O2 inh: -16; APOBEC3A confirm: -6; UDG A3A counter: 1

What do the screens show for `Cc1cccc(C)c1-n1nnnc1C(c1ccnc2ccccc12)N(C)Cc1ccccc1` (configuration not stated)?
aDG glyco act: 0; rCAG RNA binder: 2

Screens deposited in PubChem BioAssay by several laboratories.
